Some test systems named below: NCI-H23 lung; NCI-H226 lung; NCI-H322M lung; HOP-62 NSCLC; NCI-H460 lung; NCI-H522 lung; A549/ATCC NSCLC; 786-0 renal; COLO 205 colon; DU-145 prostate; K-562 leukemia; MALME-3M melanoma; MDA-MB-231 breast; RXF 393 renal; SF-268 CNS; SF-295 CNS; SF-539 CNS; UACC-257 melanoma; M14 melanoma.
Common to all, as to test: NCI-60 one-dose screen, 48 h (100 = growth as untreated, 0 = no growth, -100 = all killed)
Holding throughout (details): 10 µM unless noted

This is part of a sample that, as a whole, favours compounds with a hit. Of some 83,000 tested, about 20% had one in any assay.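 Activity criterion: percent growth below 10, measured after cells in 96-well plates were exposed to a single compound concentration for 48 hours.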 A number with no mark means an inactive call. Calls of active or inactive are those of the source.

As to `CCOc1ccc(C(=O)Nc2ncc(Cc3ccc(F)cc3)s2)cc1`, the growth is 28.4% in the experiment on NCI-H23 lung; 40.1% with NCI-H226 lung; 55.3% in the experiment with NCI-H322M lung; 33.7% with HOP-62 NSCLC; 7.15% (active) in the experiment on NCI-H460 lung; 10.8% in the experiment on NCI-H522 lung. Further, the growth with A549/ATCC NSCLC is 33.6%; in the experiment with 786-0 renal, 39.3%; in the experiment with COLO 205 colon it was -21.9% (active); with DU-145 prostate, 28.8%; in the experiment on K-562 leukemia, 9.95% (active); with MALME-3M melanoma it was 63.6%. The growth in the experiment with MDA-MB-231 breast is 36%; in the experiment on RXF 393 renal it was 1.11% (active); with SF-268 CNS it was 53.6%; with SF-295 CNS, 4.39% (active); in the experiment with SF-539 CNS, 1.96% (active); in the experiment with UACC-257 melanoma, 77.7%. Also, the growth in the experiment with M14 melanoma was 15.4%.
As to `COc1ccc(/C=N/NC(=O)c2cn(C3CC3)c3c(OC)c(N4CC5CCCNC5C4)c(F)cc3c2=O)cc1` (centres undefined), the growth with NCI-H23 lung is 85.7%; with NCI-H226 lung, 99%; in the experiment with NCI-H322M lung, 89.7%; in the experiment on HOP-62 NSCLC it was 101%; in the experiment on NCI-H460 lung it was 92%; in the experiment with NCI-H522 lung it was 102%. Moreover, the growth in the experiment with A549/ATCC NSCLC is 98.5%; in the experiment on 786-0 renal it was 84.2%; with COLO 205 colon, 95.1%; in the experiment with DU-145 prostate, 93.6%; with K-562 leukemia it was 7.92% (active); with MALME-3M melanoma, 90.4%. Further, the growth in the experiment on MDA-MB-231 breast is 81.1%; in the experiment with SF-268 CNS it was 83.6%; in the experiment on SF-295 CNS, 103%; in the experiment on SF-539 CNS it was 35.5%; in the experiment on UACC-257 melanoma, 106%.
Take `Cc1[nH]c(C(=O)Nc2ccccc2OCc2cccc(C(=O)N3CCC[C@@H](N)C3)c2)c(Cl)c1Cl`: the growth with NCI-H23 lung is -80.6% (active); in the experiment with NCI-H226 lung it was -67.4% (active); in the experiment with NCI-H322M lung it was -94.3% (active); in the experiment with HOP-62 NSCLC, -60.4% (active); in the experiment on NCI-H460 lung, -73.7% (active); in the experiment with NCI-H522 lung, -66.5% (active). For the same molecule, the growth with A549/ATCC NSCLC was -77% (active); with 786-0 renal, -72.6% (active); with COLO 205 colon, -64% (active); in the experiment with DU-145 prostate it was -89.3% (active); in the experiment with K-562 leukemia, -49.6% (active); in the experiment on MALME-3M melanoma, -79.1% (active). Moreover, the growth in the experiment with MDA-MB-231 breast is -75.8% (active); with RXF 393 renal it was -87.6% (active); with SF-268 CNS, -66.9% (active); in the experiment with SF-295 CNS, -91.7% (active); in the experiment on SF-539 CNS it was -89.2% (active); in the experiment on UACC-257 melanoma it was -72.4% (active). Besides, the growth in the experiment on M14 melanoma is -85.7% (active).
With `N/C(=N\C(N)=N\c1nc2ccccc2s1)c1cccc(F)c1`, the growth was 76.5% [5 µM] in the experiment with NCI-H23 lung; 90.8% [5 µM] in the experiment with NCI-H226 lung; 92.6% [5 µM] in the experiment on NCI-H322M lung; 81.1% [5 µM] in the experiment on HOP-62 NSCLC; 88.7% [5 µM] with NCI-H460 lung; 94.5% [5 µM] in the experiment with NCI-H522 lung. For the same molecule, the growth is 75.9% [5 µM] in the experiment with A549/ATCC NSCLC; 107% [5 µM] with 786-0 renal; 106% [5 µM] in the experiment on COLO 205 colon; 104% [5 µM] in the experiment with DU-145 prostate; 89.2% [5 µM] in the experiment with K-562 leukemia; 91.5% [5 µM] with MALME-3M melanoma. Also, the growth in the experiment with MDA-MB-231 breast is 78.7% [5 µM]; in the experiment on RXF 393 renal, 122% [5 µM]; in the experiment on SF-268 CNS, 99.1% [5 µM]; with SF-295 CNS, 87.8% [5 µM]; with SF-539 CNS it was 100% [5 µM]; in the experiment with UACC-257 melanoma, 104% [5 µM]. In the experiment with M14 melanoma, the growth is 98.4% [5 µM].
On to `Oc1cccc2ccc(-c3nnc(SCc4ccc(O)c5ncccc45)n3-c3ccccc3)nc12`, for which the growth in the experiment with NCI-H23 lung was 20.5%; in the experiment on NCI-H226 lung, 39.5%; in the experiment on NCI-H322M lung, 20.9%; in the experiment on HOP-62 NSCLC, 16.5%; in the experiment with NCI-H460 lung, 2.48% (active); in the experiment with NCI-H522 lung it was 13.5%. For the same molecule, the growth was 15.4% in the experiment on A549/ATCC NSCLC; 25.9% with 786-0 renal; 53.9% in the experiment with COLO 205 colon; 25.2% with DU-145 prostate; 12.4% in the experiment with K-562 leukemia; -3.5% (active) in the experiment with MALME-3M melanoma. Also, the growth in the experiment with MDA-MB-231 breast is 29.7%; in the experiment with SF-268 CNS it was 22.8%; in the experiment with SF-295 CNS, 2.95% (active); in the experiment with SF-539 CNS, 4.73% (active); in the experiment with UACC-257 melanoma it was -2.75% (active).
As to `NC(N)=Nc1ccc(Oc2cccc(NC(N)=Nc3ccc(I)cc3F)c2)cn1`, the growth in the experiment on NCI-H23 lung was 52.2%; in the experiment on NCI-H226 lung, 84.3%; with NCI-H322M lung, 53.1%; with HOP-62 NSCLC, 66.9%; with NCI-H460 lung it was 40.6%; in the experiment with NCI-H522 lung, 41.2%. The growth in the experiment on A549/ATCC NSCLC is 57.9%; in the experiment on 786-0 renal it was 80.8%; in the experiment with COLO 205 colon it was 39.7%; in the experiment on DU-145 prostate, 88.3%; in the experiment on K-562 leukemia it was 46.1%; in the experiment with MALME-3M melanoma, 75.5%. Besides, the growth in the experiment on MDA-MB-231 breast was 62.8%; in the experiment on SF-268 CNS, 36.3%; with SF-295 CNS, 47.3%; in the experiment with SF-539 CNS, 60.3%; in the experiment on UACC-257 melanoma, 75.6%.
Take `Oc1cccc2ccc(-c3nnc(SCc4ccc(O)c5ncccc45)o3)nc12`: the growth with NCI-H23 lung is 3.67% (active); in the experiment with NCI-H226 lung, 35.2%; in the experiment on NCI-H322M lung, 39.9%; with HOP-62 NSCLC, 25.8%; in the experiment on NCI-H460 lung, 1.33% (active); in the experiment on NCI-H522 lung, 11.2%. The growth with A549/ATCC NSCLC is 15.9%; in the experiment with 786-0 renal, 21.1%; in the experiment with COLO 205 colon, 31.7%; with DU-145 prostate it was 22.1%; in the experiment with K-562 leukemia it was 14.6%; in the experiment on MALME-3M melanoma it was -3.31% (active). For the same molecule, the growth in the experiment on MDA-MB-231 breast was 26.6%; in the experiment on SF-268 CNS it was 23.4%; in the experiment with SF-295 CNS, 3.94% (active); in the experiment with SF-539 CNS, 14.5%; in the experiment on UACC-257 melanoma, 0.0475% (active).
For the molecule `COc1ccc(OC)c(-c2nc(SCC(=O)c3ccc(Br)cc3)nc(Nc3ccc(S(N)(=O)=O)cc3)c2C#N)c1`, the growth with NCI-H23 lung was 58.4%; with NCI-H226 lung it was 50%; in the experiment with NCI-H322M lung, 81.7%; in the experiment on HOP-62 NSCLC, 48.4%; in the experiment on NCI-H460 lung, 20.8%; in the experiment with NCI-H522 lung it was 48%. Also, the growth is 67.4% in the experiment with A549/ATCC NSCLC; 41.4% with 786-0 renal; 68.4% in the experiment with COLO 205 colon; 55.2% with DU-145 prostate; 22.5% in the experiment on K-562 leukemia; 50.2% in the experiment on MALME-3M melanoma. Further, the growth in the experiment on MDA-MB-231 breast is 63%; with RXF 393 renal, 17.3%; in the experiment on SF-268 CNS it was 56.7%; in the experiment with SF-295 CNS, 33.1%; with SF-539 CNS it was 28.4%; in the experiment on UACC-257 melanoma, 56.9%. For the same molecule, the growth in the experiment with M14 melanoma was 42.5%.

For the origin of these results see PubChem BioAssay (NCI).
